Consider six molecules from PubChem BioAssay (Tox21).

Assay [1] can be described thus: qHTS assay for small molecule agonists of the p53 signaling pathway (AID 651631; calls by dose curve; also: nearly all actives have a fitted effect of over 15% in size; also: potency is read from the fitted curve at half-maximal effect). Summed up:
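HCT-116 cells carrying a stable p53 response element–beta-lactamase reporter were plated, rested 5 h at 37 °C, then exposed to compound in DMSO for 16 h at 37 °C; reporter activity was read as FRET substrate fluorescence after 2 h at room temperature.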
On the technique in general: Quantitative high-throughput screening tests each substance at several concentrations.

Assay [2] in a line: qHTS assay for small molecules that induce genotoxicity in human embryonic kidney cells expressing luciferase-tagged ATAD5 (AID 651632). Also: nearly all actives have a fitted effect of over 15% in size. Also: potency is read from the fitted curve at half-maximal effect. Summed up: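 Genotoxicity read-out via ATAD5-luciferase: HEK293T cells, 16 hr compound incubation at 37C, Amplite detection.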
Assay [3] is described as follows: qHTS assay for small molecule agonists of the p53 signaling pathway - cell viability (AID 651633; calls by dose curve; also: nearly all actives have a fitted effect of over 30% in size; also: potency is read from the fitted curve at half-maximal effect). Summed up:
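p53RE-bla cells were treated with compound for 16 hours at 37 C. Cytotoxicity was then measured as CellTiter-Glo luminescence after 30 min at room temperature.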

The nature of assay [4]: qHTS assay for small molecule disruptors of the mitochondrial membrane potential - cell viability (AID 720634; calls by dose curve; also: nearly all actives have a fitted effect of over 20% in size; also: potency is read from the fitted curve at half-maximal effect). Summed up:
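Human hepatoma HepG2 cells were treated for 1 hr with test chemicals, then given m-MPI dye and CellTiter-Glo. Cell viability reflects luminescence proportional to cellular ATP.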

Assay [5] in a line: qHTS assay for small molecule disruptors of the mitochondrial membrane potential (AID 720635). Also: potency is read from the fitted curve at half-maximal effect. Summed up: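 HepG2 cells exposed to compound 1 hr at 37C, then Mito-MPS dye 30 min. Ratio read of aggregate (540/590 nm) versus monomer (490/535 nm) fluorescence.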
Assay [6] can be described thus: qHTS assay to test for compound auto fluorescence at 590 nm (red) in HepG2 cells (AID 720674). The essentials: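 Seeding: 2,000 HepG2 cells/well, MEM/10% FBS, overnight 37 C. Dosing: compound vs DMSO. Incubation: 1 hr, 37 C, 5% CO2. Read: fluorescence 540 ex/590 em, Rose Bengal sodium as red reference.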
Assay [7] can be described thus: qHTS assay to test for compound auto fluorescence at 535 nm (green) in HepG2 cells (AID 720675).
A short description of assay [8]: qHTS assay to test for compound auto fluorescence at 460 nm (blue) in HEK293 cells (AID 720678). Also: potency is read from the fitted curve at half-maximal effect. Summed up:
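Intrinsic compound fluorescence is recorded in live HEK293 cultures after overnight incubation at 37C, 5% CO2, using excitation 405 nm and emission 460 nm. Values are referenced to triamterene.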

Assay [9] is described as follows: qHTS assay to test for compound auto fluorescence at 590 nm (red) in HEK293 cells (AID 720679). The essentials:
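Red autofluorescence, HEK293 cells: 2,000 cells/well; attach 4-5 hr 37C; add 23 nL cpd or DMSO; incubate o/n 37C 5% CO2; read Ex540/Em590; Rose Bengal sodium reference.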

The nature of assay [10]: qHTS assay to test for compound auto fluorescence at 535 nm (green) in HEK293 cells (AID 720680).
The nature of assay [11]: qHTS assay to test for compound auto fluorescence at 460 nm (blue) in HEK293 cell free culture (AID 720681). Also: potency is read from the fitted curve at half-maximal effect. Summed up:
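Compounds were added to cell-free DMEM with 10% FBS and fluorescence read directly. The blue channel used 405 nm excitation and 460 nm emission, with triamterene as the reference fluorophore.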

The nature of assay [12]: qHTS assay to test for compound auto fluorescence at 535 nm (green) in HEK293 cell free culture (AID 720682). The essentials: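 Read-out: 485/535 nm fluorescence intensity, calibrated against fluorescein. Medium only (DMEM + 10% FBS, no cells); test compound or DMSO vehicle added by pintool before plate reading.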
A short description of assay [13]: qHTS assay to test for compound auto fluorescence at 590 nm (red) in HEK293 cell free culture (AID 720683). The essentials:
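Cell-free wells of DMEM with 10% FBS received compound, and intrinsic fluorescence was read at excitation/emission 540/590 nm. Values expressed as equivalence to Rose Bengal sodium.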

The nature of assay [14]: qHTS assay to test for compound auto fluorescence at 590 nm (red) in HepG2 cell free culture (AID 720684). The essentials:
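Compounds are added to culture medium (MEM, 10% FBS) lacking cells, then fluorescence is read at excitation 540 nm, emission 590 nm, with Rose Bengal sodium as the equivalency standard.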

Assay [15] is described as follows: qHTS assay to test for compound auto fluorescence at 460 nm (blue) in HepG2 cell free culture (AID 720685). Summed up: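 Compound (23 nL) or DMSO pinned into cell-free MEM with 10% FBS; blue fluorescence read at 405/460 nm excitation/emission, expressed as auto-fluorescence equivalency to triamterene.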
Assay [16] is described as follows: qHTS assay to test for compound auto fluorescence at 535 nm (green) in HepG2 cell free culture (AID 720686).
The nature of assay [17]: qHTS assay to test for compound auto fluorescence at 460 nm (blue) in HepG2 cells (AID 720687). The essentials: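 HepG2 cells in MEM with 10% FBS, attached overnight at 37 C, were exposed to compound or DMSO for 1 hr at 37 C, 5% CO2. Blue fluorescence was read at 405/460 nm, with triamterene as reference fluorophore.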
The target in assay [18] is Glucocorticoid receptor (Homo sapiens) (UniProt P04150). Nature of the assay: qHTS assay to identify small molecule agonists of the glucocorticoid receptor (GR) signaling pathway (AID 720691; active = well fitted activation curve with a large enough effect in the signal ratio in the repeat runs, not every such curve was filed as active; the % refers to the signal ratio; also: potency is read from the fitted curve at half-maximal effect). As to conditions: GR-bla HeLa, beta-lactamase reporter ratio, 18 h; activation: at 62.4 µM (top of the series). The essentials:
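Beta-lactamase reporter activity, read as fluorescence intensity, was measured in GR-bla HeLa cells exposed to compounds for 18 h at 37 C and then loaded with LiveBLAzer B/G FRET substrate for 2 h at room temperature.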

A short description of assay [19]: qHTS assay for small molecules that induce genotoxicity in human embryonic kidney cells expressing luciferase-tagged ATAD5 - cell viability (AID 651634; calls by dose curve; also: nearly all actives have a fitted effect of over 25% in size). Summed up: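 Live-cell protease activity (CellTiter-Fluor, fluorescence) indicates viability. HEK293T cells with luciferase-tagged ATAD5; 15.5 hr compound treatment at 37C.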
In assay [20] the target is Glucocorticoid receptor (Homo sapiens) (UniProt P04150). Nature of the assay: qHTS assay to identify small molecule antagonists of the glucocorticoid receptor (GR) signaling pathway (AID 720692; active = well fitted inhibition curve with a large enough effect in the signal ratio in the repeat runs, not every such curve was filed as active; the % refers to the signal ratio; also: potency is read from the fitted curve at half-maximal effect). The essentials: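 Fluorescence from cleaved LiveBLAzer B/G FRET substrate reports GRE-driven beta-lactamase in HeLa cells; compounds are tested against 5 nM dexamethasone (final) over 18 h at 37 C, substrate incubation 2 h at room temperature.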

“And” between values parts separate entries of the source, which are not always exact repeats. Equal entries are not always repeated. Records with an inconclusive call do not appear. More than one record can exist for a structure, and the calls need not agree. The source made the active and inactive calls. Unless noted, calls follow the shape of the dose curve; as a rule, active = well fitted curve in the direction sought with a large enough effect in the repeat runs; inconclusive = weak or mixed curves; inactive = no such curve, though single readings can be large; an effect the other way counts as inactive or inconclusive.
Tags tell the direction and shape of the fitted curve or compound fluorescence and quenching.

Sequence of Glucocorticoid receptor (Homo sapiens) (P04150 whole entry, looked up): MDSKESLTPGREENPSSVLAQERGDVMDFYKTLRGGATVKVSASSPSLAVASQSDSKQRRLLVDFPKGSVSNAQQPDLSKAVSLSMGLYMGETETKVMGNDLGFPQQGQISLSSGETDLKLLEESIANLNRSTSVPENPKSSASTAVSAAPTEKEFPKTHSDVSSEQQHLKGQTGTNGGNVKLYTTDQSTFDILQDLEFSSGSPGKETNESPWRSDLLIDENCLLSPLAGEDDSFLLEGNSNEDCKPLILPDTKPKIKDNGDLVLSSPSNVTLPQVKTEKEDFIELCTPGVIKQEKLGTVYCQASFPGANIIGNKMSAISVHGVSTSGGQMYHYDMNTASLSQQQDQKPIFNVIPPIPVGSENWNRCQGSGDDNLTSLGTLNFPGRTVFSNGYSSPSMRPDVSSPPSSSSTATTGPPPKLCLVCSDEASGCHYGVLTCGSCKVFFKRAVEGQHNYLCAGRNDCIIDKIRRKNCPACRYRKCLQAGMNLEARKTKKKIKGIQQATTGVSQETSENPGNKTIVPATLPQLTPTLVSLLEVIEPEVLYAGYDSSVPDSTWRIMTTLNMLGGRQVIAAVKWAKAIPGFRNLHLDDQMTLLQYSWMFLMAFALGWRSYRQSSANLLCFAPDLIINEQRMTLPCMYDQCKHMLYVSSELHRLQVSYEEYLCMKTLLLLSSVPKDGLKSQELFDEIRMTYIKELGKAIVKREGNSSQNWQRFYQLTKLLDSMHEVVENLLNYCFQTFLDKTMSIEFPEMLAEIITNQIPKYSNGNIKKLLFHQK

For `Cc1nc(-c2ccc3c(c2)CCN(CCC2CCC(NC(=O)/C=C/c4ccc(F)cc4)CC2)CC3)no1` (stereo not drawn), the figures for the Potency in [1], in assay [2] and in [18] were 27.4 µM (active), 19.4 µM (active) and 21.9 µM (active), respectively. Moreover, the Potency entry in [3], in assay [4], in assay [5], in assay [6], in [7] and in assay [8] was “inactive” in each case. The Potency entry in assay [9], in assay [11], in assay [13], in assay [14], in [15] and in [16] was “inactive” each time. Further, the Potency result in assay [17] is “inactive”. Further, the molecule was called inactive in assay [10] and in assay [12].
As for `CC[C@H](c1ccc(O)cc1)[C@@H](CC)c1ccc(O)cc1`, the Potency in assay [1] was 5.07 µM (active) and 13.7 µM (active); in [3], “inactive and 54.5 µM (active)”; in assay [5] it was 8.04 µM (active) and 9.69 µM (active). Moreover, the Potency entry in assay [19], in [6], in assay [7], in [8], in [9] and in [11] was “inactive” throughout. Besides, the Potency result in assay [13], in [14], in assay [16], in assay [17] and in assay [18] was “inactive” throughout. The molecule was classed as inactive in assay [10] and in assay [12].
Consider `CC(=O)OCC(C)OC(C)=O` (stereo not drawn), for which the Potency result in assay [1], in [2], in assay [3], in assay [19], in assay [4] and in assay [6] was “inactive” each time. The Potency result in assay [8], in assay [9], in assay [13], in assay [14], in [15] and in [16] was “inactive” each time. Moreover, the Potency result in assay [17] is “inactive”. Also, the call in assay [10] and in assay [12] was inactive.
Regarding `CCCC/C=C/CCCCO`, the Potency entry in [1], in assay [2], in assay [3], in assay [19], in [4] and in assay [6] was “inactive” throughout. Further, the Potency entry in assay [8], in assay [9], in [13], in assay [14], in assay [15] and in assay [16] was “inactive” each time. Further, the Potency entry in assay [17], in [18] and in [20] was “inactive” throughout. In addition, the outcome in assay [10] and in assay [12] was inactive.
For `CC[C@@]1(O)C(=O)OCc2c1cc1n(c2=O)Cc2cc3c(CN(C)C)c(O)ccc3nc2-1`, the Potency was 0.237 µM (active) in assay [1], 8.41 µM (active) in [3], 17.8 µM [fluorescent] (active) in [8] and 14.1 µM (active) in assay [11]. Also, the Potency entry in [2], in assay [4], in [6], in assay [7], in [9] and in assay [13] was “inactive” in each case. In addition, the Potency entry in [14], in assay [16] and in assay [18] was “inactive” in each case. Besides, the outcome in assay [10] was inactive.
For the molecule `O=c1cc(-c2ccc(O)cc2)oc2cc(O)cc(O)c12`, the Potency in assay [1] is 15.6 µM (active) and 43.3 µM (active); in assay [2], 5.52 µM (active) and 4.86 µM (active); in assay [3], “inactive and 54.5 µM (active)”; in [4], 4.92 µM (active); in assay [5] it was 1.75 µM (active) and 1.37 µM (active); in assay [20], 27.9 µM (active) and 27.5 µM (active). The Potency result in assay [6], in assay [7], in [8], in assay [9], in [11] and in [13] was “inactive” throughout. Also, the Potency result in [14], in [16], in assay [17] and in [18] was “inactive” throughout. Moreover, the molecule was classed as inactive in [10] and in assay [12].
